# In article PMC5515408, “Sequence-specific DNA binding by MYC/MAX to low-affinity non-E-box motifs”:
# Over roughly 5,000 sequences, “log2 normalized fluorescence” has its median near 0.089; the highest 2% begin near 0.81. For the sample, the highest values were picked, then their nearest neighbours and some sequences at random.
# Target: MYC (p64);MAX (p21), in MYC:MAX (human;human, UniProt P01106-1;P61244-2 1-439;1-151, |)
# Test: protein-binding microarray (anti-MAX antibody); PBM: 15 mM Tris-HCl pH 7.5, 100 mM KCl, 0.075% NP40, 7.5 mM beta-mercaptoethanol, 375 ng/ul BSA, 8 ng/ul poly(dA-dT):(dA-dT), 550 ng complex, 60 min, room tempe; high values mean tight binding
# Conditions: protein: recombinant;recombinant; tags: 6xHis;6xHis; copies: 1;1; label: 3' end of printed strand (linker) attached to glass slide; dsDNA, one strand shown
# Procedure, shortened: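 For each of ~5000 unique double-stranded 12-nt sequences, spotted in triplicate on a custom Agilent glass array, binding of His-tagged human MYC:MAX or MAX:MAX dimers is reported as log2 normalized fluorescence. The dimers (550 ng, E. coli-expressed) were incubated for 60 min at room temperature in Tris-KCl buffer, pH 7.5, with NP40, BSA and poly(dA-dT) competitor. Detection used anti-MAX and secondary antibodies with a 543 nm scan.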
# MYC (p64);MAX (p21), in MYC:MAX, sequence (P01106 16-454, chain 1 of 2): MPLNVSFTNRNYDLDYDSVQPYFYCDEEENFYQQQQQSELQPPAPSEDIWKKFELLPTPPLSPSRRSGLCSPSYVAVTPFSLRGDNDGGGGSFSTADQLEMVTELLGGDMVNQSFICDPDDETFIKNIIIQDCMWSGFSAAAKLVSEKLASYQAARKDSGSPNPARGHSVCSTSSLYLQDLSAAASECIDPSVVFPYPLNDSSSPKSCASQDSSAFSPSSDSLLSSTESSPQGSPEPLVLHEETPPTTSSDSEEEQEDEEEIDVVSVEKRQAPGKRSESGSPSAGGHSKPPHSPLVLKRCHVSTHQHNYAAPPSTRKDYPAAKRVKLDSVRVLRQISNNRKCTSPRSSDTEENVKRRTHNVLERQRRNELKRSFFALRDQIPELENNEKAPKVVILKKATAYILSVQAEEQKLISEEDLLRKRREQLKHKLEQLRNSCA
# MYC (p64);MAX (p21), in MYC:MAX, sequence (P61244 other isoform, or with tags, fused parts or gaps |, chain 2 of 2): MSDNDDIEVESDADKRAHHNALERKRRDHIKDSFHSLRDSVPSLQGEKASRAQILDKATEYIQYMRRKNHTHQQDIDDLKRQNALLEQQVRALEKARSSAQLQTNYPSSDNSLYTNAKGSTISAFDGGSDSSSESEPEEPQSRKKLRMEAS
row,Sequence,binding signal
1,CCGGCAATCTAGTCTACTTAATAGCTAAGATTACTATATCGACG,0.0163 log2 normalized fluorescence
2,CCGGCTGGCACGTGGCATTAATAGCTAAGATTACTATATCGACG,0.721 log2 normalized fluorescence
3,CCGGCTGGCACGTGGGATTAATAGCTAAGATTACTATATCGACG,0.708 log2 normalized fluorescence
4,CCGGCTGAACCAGTGTATTAATAGCTAAGATTACTATATCGACG,0.036 log2 normalized fluorescence
5,CCGGCTGATACGTGGTATTAATAGCTAAGATTACTATATCGACG,0.341 log2 normalized fluorescence
6,CCGGCAATCACGTGGTATTAATAGCTAAGATTACTATATCGACG,0.75 log2 normalized fluorescence
7,CCGGCTGAACATACGTATTAATAGCTAAGATTACTATATCGACG,0.202 log2 normalized fluorescence
8,CCGGCTGACACGAGATATTAATAGCTAAGATTACTATATCGACG,0.491 log2 normalized fluorescence
9,CCGGCTTTCACGTGGTATTAATAGCTAAGATTACTATATCGACG,0.847 log2 normalized fluorescence
10,CCGGCTAGCACGTGGCATTAATAGCTAAGATTACTATATCGACG,0.803 log2 normalized fluorescence
11,CCGGCTGACACGTGACATTAATAGCTAAGATTACTATATCGACG,0.756 log2 normalized fluorescence
12,CCGGCAGAGACGTGGTATTAATAGCTAAGATTACTATATCGACG,0.387 log2 normalized fluorescence
13,CCGGCTGCCACGAGGAATTAATAGCTAAGATTACTATATCGACG,0.707 log2 normalized fluorescence
14,CCGGCTGACTACATGTATTAATAGCTAAGATTACTATATCGACG,0.419 log2 normalized fluorescence
15,CCGGCTGACACGTGAGATTAATAGCTAAGATTACTATATCGACG,0.826 log2 normalized fluorescence
16,CCGGCTCCAACGTGGTATTAATAGCTAAGATTACTATATCGACG,0.579 log2 normalized fluorescence
17,CCGGCTGACACGTGTTTTTAATAGCTAAGATTACTATATCGACG,0.847 log2 normalized fluorescence
18,CCGGCTGACGACACGTATTAATAGCTAAGATTACTATATCGACG,0.2 log2 normalized fluorescence
19,CCGGCTGACACGTGAGCTTAATAGCTAAGATTACTATATCGACG,0.713 log2 normalized fluorescence
20,CCGGCCTGCACGTGGTATTAATAGCTAAGATTACTATATCGACG,0.875 log2 normalized fluorescence
21,CCGGCTGAACCGATGTATTAATAGCTAAGATTACTATATCGACG,0.0618 log2 normalized fluorescence
22,CCGGCTGAACGTGAGTATTAATAGCTAAGATTACTATATCGACG,0.437 log2 normalized fluorescence
23,CCGGCTGAGCGCAGGTATTAATAGCTAAGATTACTATATCGACG,0.113 log2 normalized fluorescence
24,CCGGCCAACACGTTGTATTAATAGCTAAGATTACTATATCGACG,0.669 log2 normalized fluorescence
25,CCGGCTGACACGTTAGATTAATAGCTAAGATTACTATATCGACG,0.482 log2 normalized fluorescence
26,CCGGCTGAGTCGGGGTATTAATAGCTAAGATTACTATATCGACG,0.126 log2 normalized fluorescence
27,CCGGCTGAGTGATCGTATTAATAGCTAAGATTACTATATCGACG,0.194 log2 normalized fluorescence

row,Sequence,binding signal
1,CCGGCTGAGACGCGGTTTTAATAGCTAAGATTACTATATCGACG,0.131 log2 normalized fluorescence
2,CCGGCCTACACGTGGTATTAATAGCTAAGATTACTATATCGACG,0.805 log2 normalized fluorescence
3,CCGGCTGATGTATCGTATTAATAGCTAAGATTACTATATCGACG,0.124 log2 normalized fluorescence
4,CCGGCGGACACGTGGTATTAATAGCTAAGATTACTATATCGACG,0.99 log2 normalized fluorescence
5,CCGGCTGAATTACTGTATTAATAGCTAAGATTACTATATCGACG,0.0701 log2 normalized fluorescence
6,CCGGCTGACGACAAGTATTAATAGCTAAGATTACTATATCGACG,0.0769 log2 normalized fluorescence
7,CCGGCTGACCTGTTGTATTAATAGCTAAGATTACTATATCGACG,0.216 log2 normalized fluorescence
8,CCGGCTGACACGAGGTATTAATAGCTAAGATTACTATATCGACG,0.625 log2 normalized fluorescence
9,CCGGCGTATACGTGGTATTAATAGCTAAGATTACTATATCGACG,0.202 log2 normalized fluorescence
10,CCGGCCGACACCTGTTATTAATAGCTAAGATTACTATATCGACG,0.432 log2 normalized fluorescence
11,CCGGCTGAAGGACCGTATTAATAGCTAAGATTACTATATCGACG,0.0673 log2 normalized fluorescence
12,CCGGCAGACACGTGGTATTAATAGCTAAGATTACTATATCGACG,0.798 log2 normalized fluorescence
13,CCGGCTGACACGTGCTTTTAATAGCTAAGATTACTATATCGACG,0.771 log2 normalized fluorescence
14,CCGGCTGACACGTGTTATTAATAGCTAAGATTACTATATCGACG,0.722 log2 normalized fluorescence
15,CCGGCCGACACGTTGTATTAATAGCTAAGATTACTATATCGACG,0.656 log2 normalized fluorescence
16,CCGGCTGAGTACCTGTATTAATAGCTAAGATTACTATATCGACG,0.076 log2 normalized fluorescence
17,CCGGCTAACACATGGTATTAATAGCTAAGATTACTATATCGACG,0.6 log2 normalized fluorescence
18,CCGGCTGAAAAGAGGTATTAATAGCTAAGATTACTATATCGACG,-0.00138 log2 normalized fluorescence
19,CCGGCCGACACGCGGTATTAATAGCTAAGATTACTATATCGACG,0.697 log2 normalized fluorescence
20,CCGGCTGAGTGAGTGTATTAATAGCTAAGATTACTATATCGACG,0.08 log2 normalized fluorescence
21,CCGGCTGAACGGTTGTATTAATAGCTAAGATTACTATATCGACG,0.123 log2 normalized fluorescence
22,CCGGCTGAGGGGGAGTATTAATAGCTAAGATTACTATATCGACG,0.823 log2 normalized fluorescence
23,CCGGCGGTCACGTGGTATTAATAGCTAAGATTACTATATCGACG,0.805 log2 normalized fluorescence
24,CCGGCTCCCACGTGGTATTAATAGCTAAGATTACTATATCGACG,0.763 log2 normalized fluorescence
25,CCGGCAGTCACGTGGTATTAATAGCTAAGATTACTATATCGACG,0.893 log2 normalized fluorescence
26,CCGGCTGACACGTGCAATTAATAGCTAAGATTACTATATCGACG,0.779 log2 normalized fluorescence
27,CCGGCTGGAACGTGGTATTAATAGCTAAGATTACTATATCGACG,0.66 log2 normalized fluorescence
